# Data from article PMC4552634, “A New Set of Chemical Starting Points with Plasmodium falciparum Transmission-Blocking Potential for Antimalarial Drug Discovery” (PLoS ONE, 2015).
# Screen size: about 13,000 compounds; about 3,200 (25%) showed an effect of 50% or more. The list shows a part of the results.
# System: P. falciparum stage V gametocytes
# Parameters: BacTiter-Glo ATP luminescence viability of purified stage V gametocytes in 384-well plates, per cent inhibition versus DMSO
# Conditions: 48 h, 5 µM; inhibitor
row,SMILES,% Inhibition
1,CC1(C)CCC(=Cc2ccc(Cl)cc2)CC1(O)Cn1ccnc1 (stereo not drawn) [TCMDC-125222],20.04%
2,COc1ccc(-c2cccc(NC(=O)c3cccc(C#N)c3)c2)cc1CN1CCCC1 [TCMDC-132623],25.04%
3,Cc1nc(NCc2ccccc2)cc(NCC(O)c2ccc(O)cc2)n1 (stereo not drawn) [TCMDC-135163],19.67%
4,CCCc1c(C(=O)OCC)c2cc(O)ccc2n1-c1ccc(OC)cc1 [TCMDC-125126],-66.75%
5,CC(C)n1c(C2CCN(CC3CCN(C(=O)/C=C/c4ccc(Cl)c(Cl)c4)CC3)CC2)nc2ccccc21 [TCMDC-140212],-15.48%
6,CN1CCN(c2ccnc3ccc(NC(=O)Nc4ccc(-c5ccncc5)c(C(F)(F)F)c4)cc23)CC1 [TCMDC-139260],40.16%
7,CCCN1CCN(CCCNc2c3ccccc3nc3ccccc23)CC1 [TCMDC-137478],97.73%
8,CNC(=O)CC(=O)NCCc1ccc(Cl)cc1 [TCMDC-131647],-3.705%
9,Fc1cccc(COc2ccc(Nc3ncnc4sc(C#Cc5ncc[nH]5)cc34)cc2Cl)c1 [TCMDC-135407],-1.353%
10,Cc1cccc2nc(-c3cccc(-c4ccc(CN5CCC(C(N)=O)CC5)cc4)c3)[nH]c12.O=C(O)C(F)(F)F [TCMDC-132697],21.78%
11,O=C(Nc1ccc(Cl)cc1)Nc1cccc(-c2cc(CNCCc3ccccc3)oc2-c2ccncc2)c1 [TCMDC-135557],-5.534%
12,CN(C)CCNCc1ccc(-c2ccc(-c3nc4ccc(F)cc4[nH]3)cc2)cc1 [TCMDC-132681],40.34%
13,CN(C)CCOc1ccc(N2CCN(CCCCNC(=O)c3ccc(NC(=O)c4ccc(Cl)cc4)cc3)CC2)cc1 [TCMDC-138289],85.59%
14,Cc1cc(O)c(-c2cc(C(=O)Nc3cccnc3)[nH]n2)cc1C [TCMDC-124307],6.508%
15,Nc1c2ccccc2nc2ccc(Cl)cc12 [TCMDC-132029],93.03%
16,COc1ccc(Nc2nccc(N3CCC(NC(=O)c4cc5ccccc5s4)C3)n2)cc1 (stereo not drawn) [TCMDC-133614],-3.392%
17,Cc1cc(N2CCCC2)nc(Nc2ccc(NC(=O)Nc3ccccc3)cc2)n1 [TCMDC-124705],-12.69%
18,COc1ccc(Nc2nccc(NCCNC(=O)Nc3ccccc3F)n2)cc1 [TCMDC-133645],-48.4%
